High-throughput results deposited in PubChem by SRMLSC.
Rows were chosen to be rich in hits. Some 6.3% of all compounds tested hit in one or more screens of this group.
A340 absorber: compounds absorbing at 340 nm | compound absorbance at 340 nm, fold over control | fold change at 10 µM | 65,000 tested, under 10 active | AID 708;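 active = at 10 µM dose, initial 340 nm absorbance at least 2 fold that of control wells; inactive = change under 2 fold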;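 also: initial absorbance extrapolated from kinetic A340 decline of NADH oxidation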
Fluor 339 460: intrinsic fluorescence of library compounds, ex339/em460 – biochemical, MLSMR library, data from DPM-DC assay, artefact control, profiling panel. hit rate 5.5% among 65,000. fluorescence fold increase at 10 µM. compound autofluorescence, ex339/em460 nm, NADH buffer; hits give high values; 1 = no-compound wells, NADH background;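 active = at 10 µM, mean starting fluorescence two-fold or more over control wells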;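 also: signal is the first read of a kinetic run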
MK inhibit: S. pneumoniae mevalonate kinase inhibition; purified MK, PK/LDH-coupled NADH absorbance 340 nm; inhibition, % at 10 µM; hit rate 0.48% among 65,000;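 active = ranked among the strongest by inhibition in the single 10 µM screen, a fixed top-ranked set picked for dose follow-up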
Spn DPM-DC inh: inhibitors of Streptococcus pneumoniae diphosphomevalonate decarboxylase; purified DPM-DC, PK/LDH coupled NADH fluorescence; calls only at 10 µM; hit rate 0.49% among 65,000;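 active = the 320 compounds with the highest percent inhibition in the single-dose primary screen, excluding strongly autofluorescent ones, cut at about 32% in these data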;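 also: kinetic rate of NADH fluorescence loss reporting ADP formed by the decarboxylase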
NADH coupling: inhibitors of enzymes used to reach an NAD/NADH endpoint; IC50, µM (series often up to 10 µM), without a hit: at the top dose inhibition; hit rate 0.02% among 65,000; AID 774; coupled PK/LDH NADH assays, four targets;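 active = single-dose screening hits from any of four coupled enzyme assays that gave an IC50 when retested across doses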;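 also: the DPM-DC format reads NADH fluorescence rather than 340 nm absorbance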
Spn PMK inh: inhibitors of Streptococcus pneumoniae phosphomevalonate kinase; inhibition, % at 10 µM; AID 539; purified PMK, PK/LDH-coupled NADH absorbance 340 nm; hit rate 0.49% among 65,000;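 active = top-ranked compounds by inhibition in the single 10 µM screen, taking a fixed number of the strongest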;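 also: 0% = full reaction with DMSO carrier and 100% = background rate without enzyme reaction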
* marks the source's active call; other numbers are inactive results.

`COc1ccc2[nH]c3ccccc3c2c1` gave A340 absorber 0.97, Fluor 339 460 1.4, MK inhibit 0, Spn DPM-DC inh inactive, NADH coupling 4% and Spn PMK inh 12.
For COc1ccc(C)cc1-n1nnnc1SCc1cc(=O)n2cc(C)ccc2n1 the results were A340 absorber 1.1, Fluor 339 460 2.1*, MK inhibit 0, Spn DPM-DC inh inactive, NADH coupling 11% and Spn PMK inh 12.
For COc1ccccc1NC(=O)CC1Nc2ccccc2NC1=O (stereo not given) the results were A340 absorber 1.1, Fluor 339 460 1.4, MK inhibit 11, Spn DPM-DC inh inactive, NADH coupling 10% and Spn PMK inh 6.
For COc1ccccc1N1CCN(C(=O)c2ccc(Br)s2)CC1 the results were A340 absorber 1, Fluor 339 460 1, MK inhibit 9, Spn DPM-DC inh inactive, NADH coupling 3% and Spn PMK inh 0.
For CC(C)OCCCNC(=O)CN1C(=O)CC(C)(C)S(=O)(=O)c2ccccc21 the results were A340 absorber 1, Fluor 339 460 0.94, MK inhibit 44*, Spn DPM-DC inh inactive, NADH coupling 17% and Spn PMK inh 0.
`CN(C)CCSc1nc(N)c2c3c(sc2n1)CN(C)CC3` gave A340 absorber 1.1, Fluor 339 460 1.2, MK inhibit 7, Spn DPM-DC inh inactive, NADH coupling 11% and Spn PMK inh 2.
`CC(=O)c1c(C)nn(CC(O)Cn2c3c(c4cc(C)ccc42)CCCC3=O)c1C` (stereo not given) gave A340 absorber 1.1, Fluor 339 460 5.2*, MK inhibit 11, NADH coupling 8% and Spn PMK inh 4.
Screening c1ccc(-c2nnc(Cn3c4ccccc4c4nc5ccccc5nc43)o2)cc1 returned A340 absorber 1.1, Fluor 339 460 3.6*, MK inhibit 9, NADH coupling 9% and Spn PMK inh 8.
`CCOC(=O)c1sc2c(c1C)C(c1cccs1)C1=C(CCCC1=O)N2` (stereo not given) gave A340 absorber 1, Fluor 339 460 4.8*, MK inhibit 1, NADH coupling 8% and Spn PMK inh 14.
Screening N#Cc1cnn(-c2ccccc2)c1N returned A340 absorber 0.95, Fluor 339 460 1.1, MK inhibit 17, Spn DPM-DC inh inactive, NADH coupling 6% and Spn PMK inh 2.
Screening O=C(c1ccc2nc(N3CCOCC3)sc2c1)N1CCC2(CC1)OCCO2 returned A340 absorber 0.99, Fluor 339 460 1, MK inhibit 0, Spn DPM-DC inh inactive, NADH coupling 4% and Spn PMK inh 12.
Screening CCOc1ccc2[nH]c(=O)c(CN(Cc3cccnc3)C(=O)Nc3ccccc3OC)cc2c1 returned A340 absorber 1.2, Fluor 339 460 2*, MK inhibit 1, Spn DPM-DC inh inactive, NADH coupling 6% and Spn PMK inh 1.
CCOC(=O)C1=C(C)NC2=C(C(=O)CC(C)(C)C2)C1c1cccc(C)n1 (stereo not given) was read as A340 absorber 1.1, Fluor 339 460 4.9*, MK inhibit 8, NADH coupling 9% and Spn PMK inh 9.
`COc1ccc(-c2cc(C(N)=O)nc(N3CCCCCC3)n2)cc1` gave A340 absorber 1.1, Fluor 339 460 3.5*, MK inhibit 7, NADH coupling 9% and Spn PMK inh 11.
O=C(CSc1nc2[nH]ncc2c(=O)n1-c1ccccc1Br)NCc1ccco1 was read as A340 absorber 0.99, Fluor 339 460 1, MK inhibit 8, Spn DPM-DC inh inactive, NADH coupling 3% and Spn PMK inh 11.
Screening CC(C)c1nc(N2CCCC2)c(C#N)c2c1CCCC2 returned A340 absorber 1.1, Fluor 339 460 2.1*, MK inhibit 1, NADH coupling 1% and Spn PMK inh 0.
Screening CCc1cc2c(NCC3CCCO3)ncnc2s1 (stereo not given) returned A340 absorber 1, Fluor 339 460 1.1, MK inhibit 11, Spn DPM-DC inh inactive, NADH coupling 5% and Spn PMK inh 4.
`Cc1c(C#N)sc2nc(-c3ccccc3)nc(N3CCCC3)c12` gave A340 absorber 1.1, Fluor 339 460 2.5*, MK inhibit 3, NADH coupling 2% and Spn PMK inh 0.
For CC(C)N(C(=O)Nc1ccc2nccnc2c1)C(C)C the results were A340 absorber 1.1, Fluor 339 460 2.2*, MK inhibit 5, NADH coupling 3% and Spn PMK inh 0.
For CCOc1ccccc1C(=O)N(C)Cc1cc2cc(OC)ccc2[nH]c1=O the results were A340 absorber 1.1, Fluor 339 460 2.7*, MK inhibit 9, Spn DPM-DC inh inactive, NADH coupling 9% and Spn PMK inh 1.
`COc1ccc(-c2c(N)nnc3c2[nH]c2ccccc23)cc1OC` gave A340 absorber 1, Fluor 339 460 4.6*, MK inhibit 12, NADH coupling 12% and Spn PMK inh 11.
CCCN(CC(=O)c1cc(C)n(C)c1C)S(=O)(=O)c1cccc(C(F)(F)F)c1 was read as A340 absorber 1, Fluor 339 460 2.9*, MK inhibit 6, Spn DPM-DC inh active, NADH coupling 15% and Spn PMK inh 8.
Screening CSc1nnc(-c2cc3ccccc3cc2O)n1C returned A340 absorber 1.1, Fluor 339 460 2.3*, MK inhibit 5, NADH coupling 3% and Spn PMK inh 0.
CC1CCC(NC(=O)c2ccc(CS(=O)(=O)Cc3ccccc3F)o2)CC1 (stereo not given) was read as A340 absorber 0.98, Fluor 339 460 1.1, MK inhibit 3, Spn DPM-DC inh inactive, NADH coupling 7% and Spn PMK inh 19.
COc1ccc(-n2nnc3c(=O)n(CC(=O)N4CCC(C)CC4)cnc32)cc1 was read as A340 absorber 1, Fluor 339 460 1.1, MK inhibit 7, Spn DPM-DC inh inactive, NADH coupling 7% and Spn PMK inh 15.
For CCOC(=O)C1=C(CSc2nc(C)cc(C)c2C#N)OC(N)=C(C#N)C1c1cccs1 (stereo not given) the results were A340 absorber 1, Fluor 339 460 1, MK inhibit 5, Spn DPM-DC inh inactive, NADH coupling 4% and Spn PMK inh 5.
Screening COc1ccc(-c2cc(C(F)(F)F)nc(SCCC(=O)N3CCOCC3)n2)cc1 returned A340 absorber 1, Fluor 339 460 2*, MK inhibit 12, Spn DPM-DC inh inactive, NADH coupling 9% and Spn PMK inh 14.
Screening COc1ccc2[nH]c(=O)c(CN(C(=O)NC3CCCCC3)C3CCCCC3)cc2c1 returned A340 absorber 1.1, Fluor 339 460 2.8*, MK inhibit 2, Spn DPM-DC inh inactive, NADH coupling 12% and Spn PMK inh 13.
